The record followed here is PMC7862700, “An all-to-all approach to the identification of sequence-specific readers for epigenetic DNA modifications on cytosine”.

Holding throughout (experiment): DAPPL (digital affinity profiling via proximity ligation, sequencing); 10 mM Tris-HCl pH 7.5, 50 mM NaCl, 1 mM DTT, 4% glycerol, room temperature, 30 min; GST-TFs on glutathione beads, 16-mer random dsDNA library, 0.1% formaldehyde crosslink after washing; high values mean tight binding
Holding throughout (details): protein: recombinant; tags: N-terminal GST; dsDNA, one strand shown

In one experiment the target is T1, ELK4 (Homo sapiens, UniProt P28324-2 1-405).
T1 sequence: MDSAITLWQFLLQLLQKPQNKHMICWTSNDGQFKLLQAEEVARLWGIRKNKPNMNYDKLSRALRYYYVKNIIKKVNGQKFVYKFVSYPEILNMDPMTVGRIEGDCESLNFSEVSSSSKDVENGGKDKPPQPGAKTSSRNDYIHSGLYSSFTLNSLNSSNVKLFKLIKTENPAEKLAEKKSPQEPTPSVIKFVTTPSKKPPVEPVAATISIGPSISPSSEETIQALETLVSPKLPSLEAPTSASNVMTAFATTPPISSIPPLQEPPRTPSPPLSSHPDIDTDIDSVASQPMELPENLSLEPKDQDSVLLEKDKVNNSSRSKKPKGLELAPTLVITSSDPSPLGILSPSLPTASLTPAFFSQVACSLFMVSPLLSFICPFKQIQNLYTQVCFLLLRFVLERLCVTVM
The essentials: (§1)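 Each value of binding signal is a hexamer's read frequency for a factor divided by the same hexamer's frequency in the tag-only sample. Barcoded, bead-captured GST fusions of human transcription factors made in yeast were pooled with that sample and incubated with 200 nmole of a random double-stranded 16-mer DNA library in Tris/NaCl/DTT/glycerol buffer at room temperature for 30 min. Washing, 0.1% formaldehyde crosslinking, proximity ligation, PCR and Illumina NextSeq500 sequencing followed.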

In the next experiment the target is T2, ELF3 (Homo sapiens, UniProt P78545 1-371).
T2 sequence: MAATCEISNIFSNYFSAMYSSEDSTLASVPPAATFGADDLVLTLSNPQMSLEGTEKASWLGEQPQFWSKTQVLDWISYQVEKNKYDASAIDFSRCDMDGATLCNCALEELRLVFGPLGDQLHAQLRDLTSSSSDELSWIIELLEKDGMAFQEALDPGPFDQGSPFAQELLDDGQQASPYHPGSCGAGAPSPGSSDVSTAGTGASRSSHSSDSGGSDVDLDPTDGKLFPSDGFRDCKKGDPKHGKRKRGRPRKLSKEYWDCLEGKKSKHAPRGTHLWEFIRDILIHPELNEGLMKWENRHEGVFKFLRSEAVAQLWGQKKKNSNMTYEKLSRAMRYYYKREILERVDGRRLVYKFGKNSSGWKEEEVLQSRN
The essentials:
as §1

The next experiment has as its target CRX (Homo sapiens, UniProt O43186 1-299). Put shortly: as §1
In another experiment the target is ETV1 (Homo sapiens, UniProt P50549 1-477). The essentials: as §1
Sequence of ETV1 (P50549 whole entry): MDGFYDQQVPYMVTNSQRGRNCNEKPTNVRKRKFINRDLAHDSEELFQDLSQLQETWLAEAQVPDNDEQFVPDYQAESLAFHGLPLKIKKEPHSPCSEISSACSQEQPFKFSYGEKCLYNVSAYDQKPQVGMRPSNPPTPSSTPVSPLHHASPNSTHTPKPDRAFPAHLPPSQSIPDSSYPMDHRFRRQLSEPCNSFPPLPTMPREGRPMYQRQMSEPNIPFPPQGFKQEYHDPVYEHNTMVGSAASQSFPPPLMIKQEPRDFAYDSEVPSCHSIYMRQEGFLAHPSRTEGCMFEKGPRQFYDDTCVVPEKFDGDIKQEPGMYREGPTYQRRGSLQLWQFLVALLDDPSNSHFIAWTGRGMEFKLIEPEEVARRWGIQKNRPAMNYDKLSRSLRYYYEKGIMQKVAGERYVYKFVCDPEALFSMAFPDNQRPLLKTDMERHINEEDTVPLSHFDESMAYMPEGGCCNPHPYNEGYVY
The next experiment concerns the target T3, ERF (Homo sapiens, UniProt P50548 1-548).
T3 sequence: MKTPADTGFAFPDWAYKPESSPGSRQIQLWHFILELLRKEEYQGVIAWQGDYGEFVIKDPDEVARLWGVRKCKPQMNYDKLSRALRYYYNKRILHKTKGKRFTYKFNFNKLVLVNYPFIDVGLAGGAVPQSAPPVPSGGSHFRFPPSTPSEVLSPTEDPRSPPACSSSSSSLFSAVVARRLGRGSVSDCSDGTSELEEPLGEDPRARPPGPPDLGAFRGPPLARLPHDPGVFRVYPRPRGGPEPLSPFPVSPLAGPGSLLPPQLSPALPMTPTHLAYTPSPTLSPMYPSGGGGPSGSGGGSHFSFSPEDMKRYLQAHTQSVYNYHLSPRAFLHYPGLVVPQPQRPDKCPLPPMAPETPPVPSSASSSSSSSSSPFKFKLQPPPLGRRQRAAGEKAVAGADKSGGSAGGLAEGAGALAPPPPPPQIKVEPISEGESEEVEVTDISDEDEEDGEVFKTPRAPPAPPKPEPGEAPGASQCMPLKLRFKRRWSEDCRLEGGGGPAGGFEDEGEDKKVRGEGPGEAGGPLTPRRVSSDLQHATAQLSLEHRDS
The essentials: as §1

In a further experiment the target is T4, ETV3L (Homo sapiens, UniProt Q6ZN32 1-361).
T4 sequence: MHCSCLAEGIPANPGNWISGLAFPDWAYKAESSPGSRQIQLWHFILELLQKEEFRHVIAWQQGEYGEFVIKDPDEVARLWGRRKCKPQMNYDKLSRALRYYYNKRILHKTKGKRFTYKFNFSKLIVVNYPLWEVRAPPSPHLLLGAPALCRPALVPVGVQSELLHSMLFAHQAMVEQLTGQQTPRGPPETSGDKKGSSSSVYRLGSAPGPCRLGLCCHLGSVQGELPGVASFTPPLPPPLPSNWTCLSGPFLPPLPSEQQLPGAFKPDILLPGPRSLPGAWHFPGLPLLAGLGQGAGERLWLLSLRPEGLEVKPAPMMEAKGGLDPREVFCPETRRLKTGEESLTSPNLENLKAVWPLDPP
Put shortly:
as §1

The next experiment has as its target T5, ETS2 (Homo sapiens, UniProt P15036 1-469).
T5 sequence: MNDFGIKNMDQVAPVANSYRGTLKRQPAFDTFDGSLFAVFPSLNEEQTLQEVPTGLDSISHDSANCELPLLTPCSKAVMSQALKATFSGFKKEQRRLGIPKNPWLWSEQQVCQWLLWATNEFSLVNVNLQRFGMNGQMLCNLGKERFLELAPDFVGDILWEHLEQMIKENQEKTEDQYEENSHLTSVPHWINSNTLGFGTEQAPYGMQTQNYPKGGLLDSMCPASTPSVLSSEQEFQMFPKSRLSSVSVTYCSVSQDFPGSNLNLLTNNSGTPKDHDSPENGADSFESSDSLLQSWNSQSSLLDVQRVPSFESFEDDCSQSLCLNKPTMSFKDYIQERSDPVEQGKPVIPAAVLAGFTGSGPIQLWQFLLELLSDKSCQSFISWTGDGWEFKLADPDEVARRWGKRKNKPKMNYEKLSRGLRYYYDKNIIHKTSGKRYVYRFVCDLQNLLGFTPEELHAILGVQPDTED
The essentials: as §1

The next experiment concerns the target T6, SPDEF (Homo sapiens, UniProt O95238 1-335).
T6 sequence: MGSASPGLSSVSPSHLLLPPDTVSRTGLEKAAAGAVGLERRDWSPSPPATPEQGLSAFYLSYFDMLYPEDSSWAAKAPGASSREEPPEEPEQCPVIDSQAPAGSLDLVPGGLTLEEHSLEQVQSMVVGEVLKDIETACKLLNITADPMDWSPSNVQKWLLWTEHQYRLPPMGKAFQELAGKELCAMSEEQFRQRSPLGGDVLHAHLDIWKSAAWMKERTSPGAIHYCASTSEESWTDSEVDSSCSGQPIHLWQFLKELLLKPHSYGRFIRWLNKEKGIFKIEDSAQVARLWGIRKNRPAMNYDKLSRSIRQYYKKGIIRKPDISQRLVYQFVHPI
The essentials:
as §1

For another experiment, the target named is T7, ELF5 (Homo sapiens, UniProt Q9UKW6-2 1-255).
T7 sequence: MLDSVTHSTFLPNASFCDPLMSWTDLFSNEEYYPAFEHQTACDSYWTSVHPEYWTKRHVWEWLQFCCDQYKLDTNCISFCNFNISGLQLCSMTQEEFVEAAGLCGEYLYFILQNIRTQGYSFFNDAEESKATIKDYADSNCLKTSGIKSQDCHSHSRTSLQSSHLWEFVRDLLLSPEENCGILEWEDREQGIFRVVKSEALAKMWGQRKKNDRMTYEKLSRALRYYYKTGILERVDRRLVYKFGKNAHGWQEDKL
Put shortly: as §1

The next experiment has as its target T8, ETV3 (Homo sapiens, UniProt P41162-2 1-143).
T8 sequence: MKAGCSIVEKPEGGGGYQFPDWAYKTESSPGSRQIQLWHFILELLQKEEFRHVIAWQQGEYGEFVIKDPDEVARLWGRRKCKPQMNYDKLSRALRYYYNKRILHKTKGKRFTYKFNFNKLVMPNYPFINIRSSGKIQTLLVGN
Put shortly:
as §1

The target in the next experiment is ETV6 (Homo sapiens, UniProt P41212 1-452). Put shortly:
as §1

Sequence of ETV6 (P41212 whole entry): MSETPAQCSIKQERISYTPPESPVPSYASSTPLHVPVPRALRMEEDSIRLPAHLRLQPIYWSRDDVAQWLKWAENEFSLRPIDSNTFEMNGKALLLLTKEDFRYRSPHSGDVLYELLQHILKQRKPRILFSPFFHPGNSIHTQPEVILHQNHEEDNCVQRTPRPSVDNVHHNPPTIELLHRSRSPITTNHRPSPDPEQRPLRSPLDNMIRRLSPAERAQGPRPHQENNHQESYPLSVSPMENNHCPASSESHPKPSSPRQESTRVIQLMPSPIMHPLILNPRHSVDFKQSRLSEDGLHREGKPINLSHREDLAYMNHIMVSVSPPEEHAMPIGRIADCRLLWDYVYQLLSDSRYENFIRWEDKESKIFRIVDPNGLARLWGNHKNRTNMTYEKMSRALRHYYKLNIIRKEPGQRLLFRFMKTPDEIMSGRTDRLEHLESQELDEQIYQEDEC
Sequence of CRX (O43186 whole entry): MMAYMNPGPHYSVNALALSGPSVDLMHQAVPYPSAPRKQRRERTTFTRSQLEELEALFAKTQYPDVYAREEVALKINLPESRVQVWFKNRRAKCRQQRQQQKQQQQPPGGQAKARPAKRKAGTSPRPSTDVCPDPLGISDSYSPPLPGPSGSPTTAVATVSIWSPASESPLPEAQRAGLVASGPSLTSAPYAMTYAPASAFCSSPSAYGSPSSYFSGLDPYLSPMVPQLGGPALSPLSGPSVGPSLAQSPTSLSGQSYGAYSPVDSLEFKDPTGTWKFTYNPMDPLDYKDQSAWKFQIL

Consider GATCCA, for which the binding signal with ELK4 was 1.03 fold enrichment (6-mer frequency, TF over GST control); with ELF3, 1.15 fold enrichment (6-mer frequency, TF over GST control); in the experiment with CRX, 1.23 fold enrichment (6-mer frequency, TF over GST control); in the experiment with ETV1, 1.07 fold enrichment (6-mer frequency, TF over GST control); in the experiment with ERF, 1.03 fold enrichment (6-mer frequency, TF over GST control); with ETV3L, 1.06 fold enrichment (6-mer frequency, TF over GST control). The binding signal in the experiment with ETS2 was 1.09 fold enrichment (6-mer frequency, TF over GST control); with SPDEF it was 1.17 fold enrichment (6-mer frequency, TF over GST control); with ELF5, 1.03 fold enrichment (6-mer frequency, TF over GST control); with ETV3, 1.05 fold enrichment (6-mer frequency, TF over GST control); with ETV6 it was 1.05 fold enrichment (6-mer frequency, TF over GST control).
